We go through five molecules from PubChem BioAssay.

Active and inactive are the calls of the source.

Assay [1] in a line: binders of probe aFSTL3 on microarray, primary screen, stem cell growth factor project, biochemical, small-molecule microarray, fluorescence 635/667 (AID 1064).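 Also: measures binding of the biotinylated anti-FSTL3 antibody to printed compounds.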 The settings on record: higher = more signal; small-molecule microarray, probe aFSTL3, fluorescence unless noted.
Assay [2] is described as follows: binders from COS7 lysate, DM2A8 probe, primary screen, torsin A project, cell lysate, small-molecule microarray, fluorescence 635/667 (AID 1065). Particulars: higher = more signal; small-molecule microarray, COS7 cell lysate, probe DM2A8, fluorescence, COS7 lysate expressing mutant human TOR1A unless noted.
Assay [3] is described as follows: binders of probe aFGF2 on microarray, primary screen, stem cell growth factor project, biochemical, small-molecule microarray, fluorescence 635/667 (AID 1067).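 Also: measures binding of biotinylated aFGF2 protein to printed compounds on slides; z-score merges feature fluorescence and signal-to-noise across triplicate slides.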 Particulars: higher = more signal; small-molecule microarray, probe aFGF2, fluorescence unless noted.
A short description of assay [4]: binders of probe aFGF10 on microarray, primary screen, stem cell growth factor project, biochemical, small-molecule microarray, fluorescence 635/667 (AID 1071).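 Also: score merges 667 nm spot intensity and signal to noise from triplicate slides.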 Particulars: higher = more signal; small-molecule microarray, probe aFGF10, fluorescence unless noted.
Assay [5] concerns the target Neurogenic locus notch homolog protein 2 (Homo sapiens) (UniProt Q04721). Put plainly: Notch2 binders on small-molecule microarrays, primary screen, biochemical, small-molecule microarray, 635 nm fluorescence, stem cell growth factors (AID 1073). The settings on record: Notch2 binding, higher = more signal.
For assay [6], the target named is Pro-neuregulin-1, membrane-bound isoform (Homo sapiens) (UniProt Q02297). Put plainly: NRG1 binders on small-molecule microarrays, primary screen, psychiatric disease protein project, biochemical, small-molecule microarray, fluorescence 635/667 (AID 1075).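 Also: score combines 667 nm spot fluorescence with signal to noise.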 Particulars: NRG1 binding, 635 nm fluorescence, higher = more signal.
For assay [7], the system named is Neuregulin-1 EGF-like domain. The experiment in a line: binders of neuregulin-1 EGF-like domain, primary screen, biochemical, small-molecule microarray, 635 nm fluorescence (AID 1081).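 Also: binding of the protein to compounds printed on small-molecule microarray slides.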 The settings on record: small-molecule microarray binding, higher = more signal.
Assay [8] in a line: FRG1 promoter luciferase signal modulators, primary screen, FRG1 inhibition for FSHD, cell-based, C2C12 myotubes, firefly/Renilla luciferase, luminescence (AID 1084). The settings on record: higher = more signal, called active from +8 up or from −8 down unless noted.
A short description of assay [9]: binders of probe aFST on microarray, primary screen, stem cell growth factor project, biochemical, small-molecule microarray, fluorescence 635/667 (AID 1086).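 Also: score merges 667 nm fluorescence with signal-to-noise of each printed compound spot.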 The settings on record: higher = more signal.
Assay [10] is described as follows: binders of probe aHhip on microarray, primary screen, stem cell growth factor project, biochemical, small-molecule microarray, fluorescence 635/667 (AID 1087).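 Also: score merges spot fluorescence at 667nm with spot signal to noise ratio.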 The settings on record: higher = more signal.
Assay [11] has as its system PRMT1 (protein arginine N-methyltransferase 1). The experiment in a line: PRMT1 binders on small-molecule microarrays, primary screen, biochemical, small-molecule microarray, 635 nm fluorescence (AID 1088).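 Also: binding of Prmt1 protein to compounds spotted on small-molecule microarray slides.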 Particulars: small-molecule microarray binding, higher = more signal.
Assay [12] can be described thus: yeast growth modulation, basal conditions, primary screen, YJM789 clinical isolate, OD600, 24 h (AID 1089).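 Also: growth of clinical yeast isolate S. cerevisiae YJM 789 seeded 1000 cells per well; test concentration not given here.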 The settings on record: S. cerevisiae YJM789 growth; higher = more signal, called active from +8 up or from −8 down unless noted.
Assay [13] can be described thus: fission yeast growth modulation, primary screen, strain 972, OD600, 24 h, no modulator (AID 1090).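 Also: basal condition with compound alone and no growth modifier present; test concentration not given here.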 The settings on record: S. pombe 972 growth; higher = more signal, called active from +8 up or from −8 down unless noted.
The nature of assay [14]: S. cerevisiae growth modulation with rapamycin, primary screen, strain BY4716, OD600, 96 h (AID 1091). Also: test concentration not given here. Particulars: higher = more signal, called active from +8 up or from −8 down unless noted.
Assay [15] deals with Torsin-1A-interacting protein 2 (Homo sapiens) (UniProt Q8NFQ8). Put plainly: LULL1 binders on small-molecule microarray, primary screen, cell lysate, human LULL1 lysate, 635/667 nm fluorescence (AID 1092).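 Also: score merges per-feature 667 nm fluorescence with signal-to-noise.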 Particulars: hLULL1 lysate binding, 635 nm fluorescence, higher = more signal.
A short description of assay [16]: E. coli growth modulation, two-sided OD650, primary screen, E. coli filamentation project, strain DRC41, 24 h (AID 1093).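 Also: MC1000 strain lacking acrAB efflux and sulA so SOS filamentation is blocked; test concentration not given here.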 The settings on record: OD650, 24 h; higher = more signal, called active from +8 up or from −8 down unless noted.
Assay [17] in a line: small-molecule microarray binders of probe aLefty2, primary screen, biochemical, biotinylated probe, 635/667 nm fluorescence (AID 1094).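 Also: score merges spot fluorescence near 667 nm with spot signal-to-noise ratio.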 Particulars: higher = more signal; small-molecule microarray, probe aLefty2, fluorescence unless noted.
The test system of assay [18] is Noggin (protein binding on small-molecule microarray). The experiment in a line: Noggin binders on small-molecule microarray, primary screen, biochemical, 635/667 nm fluorescence (AID 1095).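 Also: score merges 667 nm feature fluorescence with signal to noise over triplicate slides.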 Particulars: 635 nm fluorescence, higher = more signal.
The target in assay [19] is Neurogenic locus notch homolog protein 3 (Homo sapiens) (UniProt Q9UM47). The experiment in a line: NOTCH3 binders on small-molecule microarray, primary screen, biochemical, 635/667 nm fluorescence (AID 1096). Particulars: NOTCH3 binding, 635 nm fluorescence, higher = more signal.
A short description of assay [20]: small-molecule microarray binders of probe aEGFR, primary screen, biochemical, biotinylated probe, 635/667 nm fluorescence (AID 1097).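 Also: probe is a biotinylated anti-EGFR antibody binding compounds printed on slides; score combines fluorescence near 667 nm and signal to noise of each spot.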 The settings on record: higher = more signal; small-molecule microarray, probe aEGFR, fluorescence unless noted.

Chain of Torsin-1A-interacting protein 2 (Homo sapiens) (Q8NFQ8 whole entry, looked up): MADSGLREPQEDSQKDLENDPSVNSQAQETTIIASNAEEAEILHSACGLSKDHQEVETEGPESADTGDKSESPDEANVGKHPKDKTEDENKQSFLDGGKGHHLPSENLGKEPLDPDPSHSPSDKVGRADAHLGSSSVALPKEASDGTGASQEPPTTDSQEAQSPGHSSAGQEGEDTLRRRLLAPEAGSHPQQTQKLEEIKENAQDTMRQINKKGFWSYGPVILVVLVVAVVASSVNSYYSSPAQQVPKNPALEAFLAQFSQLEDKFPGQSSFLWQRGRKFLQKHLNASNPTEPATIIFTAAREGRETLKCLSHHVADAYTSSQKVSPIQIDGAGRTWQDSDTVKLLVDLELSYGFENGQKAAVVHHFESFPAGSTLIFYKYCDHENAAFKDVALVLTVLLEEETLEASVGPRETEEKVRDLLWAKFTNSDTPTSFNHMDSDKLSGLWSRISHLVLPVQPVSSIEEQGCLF
Chain of Neurogenic locus notch homolog protein 2 (Homo sapiens) (Q04721 whole entry, looked up, canonical isoform): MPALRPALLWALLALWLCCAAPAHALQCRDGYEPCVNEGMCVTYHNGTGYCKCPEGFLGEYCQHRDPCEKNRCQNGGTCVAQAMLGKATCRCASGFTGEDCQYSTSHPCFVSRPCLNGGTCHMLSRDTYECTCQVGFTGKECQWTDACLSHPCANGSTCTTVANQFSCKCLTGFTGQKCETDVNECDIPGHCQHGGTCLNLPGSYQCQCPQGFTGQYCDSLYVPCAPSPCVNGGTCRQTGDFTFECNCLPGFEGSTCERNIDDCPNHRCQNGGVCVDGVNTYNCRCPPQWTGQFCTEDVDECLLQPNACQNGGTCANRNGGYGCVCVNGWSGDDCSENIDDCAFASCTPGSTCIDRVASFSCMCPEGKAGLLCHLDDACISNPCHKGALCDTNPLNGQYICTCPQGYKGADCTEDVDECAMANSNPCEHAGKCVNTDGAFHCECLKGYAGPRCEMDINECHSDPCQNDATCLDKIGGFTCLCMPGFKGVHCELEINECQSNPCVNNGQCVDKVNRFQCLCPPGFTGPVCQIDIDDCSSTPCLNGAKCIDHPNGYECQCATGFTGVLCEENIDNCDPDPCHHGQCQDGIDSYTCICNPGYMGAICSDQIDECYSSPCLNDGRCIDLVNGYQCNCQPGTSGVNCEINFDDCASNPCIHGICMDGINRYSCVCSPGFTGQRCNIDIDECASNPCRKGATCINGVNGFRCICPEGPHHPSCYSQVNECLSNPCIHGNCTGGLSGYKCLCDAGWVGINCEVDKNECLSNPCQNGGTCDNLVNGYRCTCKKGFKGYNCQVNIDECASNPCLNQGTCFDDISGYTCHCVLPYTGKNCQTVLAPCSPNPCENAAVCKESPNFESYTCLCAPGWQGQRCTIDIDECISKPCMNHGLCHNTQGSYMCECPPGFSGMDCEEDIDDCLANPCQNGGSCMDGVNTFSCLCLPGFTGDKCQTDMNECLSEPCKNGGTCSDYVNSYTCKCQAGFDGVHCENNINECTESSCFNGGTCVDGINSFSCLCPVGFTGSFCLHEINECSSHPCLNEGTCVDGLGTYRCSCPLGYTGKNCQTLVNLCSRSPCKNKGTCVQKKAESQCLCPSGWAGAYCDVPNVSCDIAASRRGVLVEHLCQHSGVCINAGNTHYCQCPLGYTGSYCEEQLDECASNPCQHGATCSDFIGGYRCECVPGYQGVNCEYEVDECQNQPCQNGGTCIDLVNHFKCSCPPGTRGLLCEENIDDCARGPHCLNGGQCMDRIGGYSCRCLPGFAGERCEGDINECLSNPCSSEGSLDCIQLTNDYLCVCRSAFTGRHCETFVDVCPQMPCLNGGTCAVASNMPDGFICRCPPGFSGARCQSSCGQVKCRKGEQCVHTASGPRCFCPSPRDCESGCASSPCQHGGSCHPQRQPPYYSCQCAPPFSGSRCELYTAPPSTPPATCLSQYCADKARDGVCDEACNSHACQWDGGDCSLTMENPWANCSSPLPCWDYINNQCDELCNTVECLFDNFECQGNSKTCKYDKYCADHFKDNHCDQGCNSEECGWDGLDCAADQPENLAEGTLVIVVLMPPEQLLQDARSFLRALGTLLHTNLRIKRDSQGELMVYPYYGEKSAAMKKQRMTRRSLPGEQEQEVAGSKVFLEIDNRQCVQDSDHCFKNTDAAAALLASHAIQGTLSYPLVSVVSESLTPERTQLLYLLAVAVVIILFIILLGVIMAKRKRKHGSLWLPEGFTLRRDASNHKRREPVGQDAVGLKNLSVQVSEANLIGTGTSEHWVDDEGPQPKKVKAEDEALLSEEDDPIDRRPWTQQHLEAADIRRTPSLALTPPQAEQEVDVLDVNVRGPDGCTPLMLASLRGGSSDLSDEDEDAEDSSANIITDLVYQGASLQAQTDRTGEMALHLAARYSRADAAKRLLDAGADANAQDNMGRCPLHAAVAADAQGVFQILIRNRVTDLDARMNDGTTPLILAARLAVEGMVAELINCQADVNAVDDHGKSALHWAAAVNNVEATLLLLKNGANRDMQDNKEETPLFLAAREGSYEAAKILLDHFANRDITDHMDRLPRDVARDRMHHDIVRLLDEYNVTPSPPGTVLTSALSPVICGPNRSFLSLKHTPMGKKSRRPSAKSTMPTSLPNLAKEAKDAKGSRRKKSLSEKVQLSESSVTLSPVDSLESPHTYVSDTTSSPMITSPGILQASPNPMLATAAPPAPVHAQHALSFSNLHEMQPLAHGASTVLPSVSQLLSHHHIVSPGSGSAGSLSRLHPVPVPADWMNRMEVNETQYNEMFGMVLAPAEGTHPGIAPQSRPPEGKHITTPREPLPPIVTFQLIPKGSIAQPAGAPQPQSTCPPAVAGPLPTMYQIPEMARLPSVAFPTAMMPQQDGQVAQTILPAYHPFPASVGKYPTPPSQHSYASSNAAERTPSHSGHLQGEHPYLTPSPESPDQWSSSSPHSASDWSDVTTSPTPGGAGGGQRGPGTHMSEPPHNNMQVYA
Chain of Pro-neuregulin-1, membrane-bound isoform (Homo sapiens) (Q02297 whole entry, looked up, the tested form may be a part, canonical isoform): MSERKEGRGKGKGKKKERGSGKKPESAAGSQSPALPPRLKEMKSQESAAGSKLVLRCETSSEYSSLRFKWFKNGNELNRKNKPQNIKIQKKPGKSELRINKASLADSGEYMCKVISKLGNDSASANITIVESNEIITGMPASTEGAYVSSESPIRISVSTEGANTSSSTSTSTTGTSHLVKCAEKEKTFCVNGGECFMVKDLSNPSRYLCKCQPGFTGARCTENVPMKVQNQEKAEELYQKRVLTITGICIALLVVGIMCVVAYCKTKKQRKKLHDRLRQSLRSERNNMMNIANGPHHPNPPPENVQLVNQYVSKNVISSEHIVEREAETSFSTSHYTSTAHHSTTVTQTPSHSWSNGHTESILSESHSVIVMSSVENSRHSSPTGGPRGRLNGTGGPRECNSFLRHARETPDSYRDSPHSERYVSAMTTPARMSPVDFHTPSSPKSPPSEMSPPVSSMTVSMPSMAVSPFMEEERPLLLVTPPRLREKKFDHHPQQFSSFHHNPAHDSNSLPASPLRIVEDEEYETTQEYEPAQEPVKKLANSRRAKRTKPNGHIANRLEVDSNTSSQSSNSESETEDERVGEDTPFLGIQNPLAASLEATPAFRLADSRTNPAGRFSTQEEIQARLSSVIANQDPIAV

Take `C[C@@H]1Cc2c(cnc3c2CN(C)CC3)CO1`: the composite z-score in assay [1] was -0.0578; in [2], 0.442; in assay [3], -0.105; in assay [4], 0.0502; in assay [5], -0.163; in assay [6], -0.93. Besides, the composite z-score in assay [7] was -0.206; in assay [9], 0.0686; in assay [10], 0.312; in assay [11] it was -0.377; in assay [15], -0.0214; in [17] it was -0.153. In addition, the composite z-score was 0.603 in [18], -0.78 in assay [19] and 0.0255 in [20]. Besides, the z-score in assay [8] was -0.989 (inactive); in [12] it was -0.0303 (inactive); in assay [13] it was -0.591 (inactive); in assay [14], -0.582 (inactive); in [16] it was 0.262 (inactive).
Turning to `CCOC(=O)[C@H]1CC=C2C(=O)Oc3ccccc3[C@@H]21`, the composite z-score in [1] was 0.0468; in [2], -0.775; in assay [3] it was -0.083; in assay [4] it was -0.491; in [5], -0.316; in assay [6], 0.833. Moreover, the composite z-score in assay [7] is -0.169; in assay [9], -0.203; in [10] it was -0.0645; in assay [11], -0.162; in [15] it was 1.55; in assay [17], -0.134. The composite z-score in [18] was -1.09; in [19], 0.0681; in [20] it was -0.174. The z-score in assay [8] was 0.48 (inactive); in assay [12] it was -1.73 (inactive); in assay [13] it was -5.83 (inactive); in assay [14], -1.99 (inactive); in [16] it was -0.0576 (inactive).
On to `COC(=O)[C@H]1[C@H](c2ccccc2)C(=O)[C@]2(O)c3ccccc3O[C@@]12c1ccccc1`, for which the composite z-score in [1] is -0.521; in assay [2], 0.824; in [3] it was -0.0894; in assay [4], 0.273; in [5], 0.472; in assay [6] it was 0.113. Besides, the composite z-score is 0.348 in [7]; -0.12 in [9]; -0.236 in assay [10]; -0.371 in assay [11]; 0.582 in [15]; -0.267 in assay [17]. Besides, the composite z-score in assay [18] is 0.372; in assay [19], 0.667; in assay [20], -0.12. The z-score is -2.68 (inactive) in [8]; -1.36 (inactive) in [12]; -0.83 (inactive) in assay [13]; -0.713 (inactive) in [14]; 0.0043 (inactive) in assay [16].
With `COc1cc2c(cc1O)C=[N+](C)CC2`, the composite z-score in assay [1] is -0.0131; in assay [2], -0.532; in assay [3], -0.172; in assay [4], -0.17; in [5], -0.718; in assay [6], -0.835. Besides, the composite z-score in assay [7] was -0.286; in assay [9], 0.169; in assay [10], -0.639; in assay [11], -0.592; in [15] it was -0.496; in assay [17], 0.0571. In addition, the figures for the composite z-score in [18], in [19] and in assay [20] were 0.425, -0.102 and -0.0967, respectively. The z-score was -1.13 (inactive) in [8]; -1.76 (inactive) in [12]; -0.412 (inactive) in [13]; -1.25 (inactive) in assay [14]; -0.695 (inactive) in assay [16].
In the case of `COC(=O)[C@@]1(Cc2ccccc2)[C@H]2c3cc(C(=O)N(C)C)n(C)c3C[C@H]2CN1C(=O)c1ccccc1`, the composite z-score in assay [1] is 0.739; in assay [2] it was -0.389; in assay [3], 0.175; in assay [4], 0.536; in [5] it was 1.59; in [6], 2.02. Further, the composite z-score in assay [7] was 1.14; in assay [9] it was 0.566; in assay [10], 0.189; in [11], -0.0444; in assay [15], 3.35; in assay [17], 0.402. In addition, the results for the composite z-score in assay [18], in [19] and in assay [20] were -0.73, -0.0403 and -0.0391, respectively. In addition, the z-score was 1.51 (inactive) in assay [8]; 0.16 (inactive) in assay [12]; 0.923 (inactive) in [13]; 0.462 (inactive) in assay [14]; 0.0234 (inactive) in assay [16].
